Compound activity as filed in PubChem BioAssay.
Vif-APOBEC3G blk: Vif-A3G binding inhibition | HeLa A3G-eYFP + Vif (tagged APOBEC3G with the HIV-1 protein that degrades it), YFP fluorescence, overnight | Potency, µM (series often up to 46.1 µM), usual class: inhibitors | hit rate 0.076% among 410,000; note: nearly all actives have a fitted effect of over 60% in size
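HeLa cells stably expressing Vif and C-terminally eYFP-tagged A3G, seeded overnight at 37 deg C, then exposed to compound by pintool overnight at 37 deg C. Rise in yellow fluorescence (Ex 488/Em 500-530, Acumen) marks blocked Vif-driven A3G degradation.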
TrxR1 substrate: is turned over as a substrate by rat TrxR1; AID 588456; Potency, µM (highest dose often 114 µM); purified TrxR1 substrate turnover, NADPH consumption readout; hit rate 0.01% among 390,000; note: nearly all actives have a fitted effect of over 50% in size
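Rat TrxR1, dispensed at 90 nM, was prereduced with 400 uM NADPH (final) for 5 min at ~22 deg C, then incubated with compound 15 min before 400 uM selenite. A first-read NADPH fluorescence drop versus no-compound background flagged substrates.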
rTrxR1 inhibitor: inhibitors of rat thioredoxin reductase 1; recombinant rTrxR1, NADPH fluorescence consumption, selenite substrate; Potency, µM (series often up to 114 µM), actives largely listed as inhibitors; hit rate 1% among 390,000; note: nearly all actives have a fitted effect of over 65% in size
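Rat TrxR1 (90 nM in the dispensed reagent) was pre-reduced with 400 uM NADPH for 5 min at room temperature, then incubated with compound for 15 min. After 400 uM selenite was added, NADPH fluorescence (Ex 340/Em 450 nm) was followed for 8 min.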
Vif-A3F inh: blocks the Vif interaction with APOBEC3F; HeLa A3F-eYFP + Vif (tagged APOBEC3F with the HIV-1 protein that degrades it), YFP fluorescence increase; Potency, µM (highest dose often 46.1 µM); hit rate 0.2% among 390,000; note: nearly all actives have a fitted effect of over 65% in size
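Fluorescence increase (Ex 488/Em 500-530) after overnight compound treatment at 37 deg C flags inhibition of Vif-driven A3F-eYFP loss in stable HeLa A3F-eYFP/Vif cells seeded overnight beforehand.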
VDR inh: vitamin D3 receptor (human) inhibition | P11473 | VDR-SRC2-3 peptide fluorescence polarization, 2 h | Potency, µM, usual class: inhibitors | hit rate 0.93% among 400,000 | AID 504847
Target sequence (P11473 whole entry, looked up): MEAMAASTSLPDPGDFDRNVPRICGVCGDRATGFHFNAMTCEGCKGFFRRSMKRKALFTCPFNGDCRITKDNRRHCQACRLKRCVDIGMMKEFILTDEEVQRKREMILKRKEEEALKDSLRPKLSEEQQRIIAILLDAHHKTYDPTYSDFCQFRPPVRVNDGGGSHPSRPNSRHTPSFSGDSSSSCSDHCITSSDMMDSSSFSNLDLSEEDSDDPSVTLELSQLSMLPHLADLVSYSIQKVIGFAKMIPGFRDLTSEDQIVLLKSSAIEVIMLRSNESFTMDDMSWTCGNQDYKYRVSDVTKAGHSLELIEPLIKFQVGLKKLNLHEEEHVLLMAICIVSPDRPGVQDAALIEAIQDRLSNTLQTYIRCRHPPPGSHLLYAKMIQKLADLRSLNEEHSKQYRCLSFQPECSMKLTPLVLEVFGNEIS
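Compounds are added to VDR with labelled SRC2-3 coactivator peptide and held 2 h at room temperature. Inhibition of the VDR–peptide interaction is then read as a change in fluorescence polarization.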
Hits are given with their value; - = inactive; ? = inconclusive; . = not tested or not shown; ! = a repeat was not active. In the library only some 1.8% were active in any assay of this set; here they are far more common. Calls come from the whole dose curve; as a rule, active = well fitted curve in the direction sought with a large enough effect; inconclusive = small, poorly fitted or top-dose-only effect, or another doubt; inactive = no such curve, though single readings can be large; an effect the other way counts as inactive or inconclusive.

SMILES	Vif-APOBEC3G blk	TrxR1 substrate	rTrxR1 inhibitor	Vif-A3F inh	VDR inh
O=c1[nH]c(=O)n(Cc2ccco2)c(O)c1/C=N/N1CCCCCC1	-	-	-	-	-
N#Cc1c(/N=C/c2c(O)n(Cc3ccco3)c(=O)[nH]c2=O)sc2c1CCCC2	-	-	?	-	79µM
Cc1ccc(-c2cc(-c3ccc(C)cc3)[n+](-c3ccc(C(=O)O)cc3)c(-c3ccc(C)cc3)c2)cc1	-	-	-	-	-
COc1ccc(OC)c(N2C(=O)/C(=C/c3ccco3)C(=O)NC2=S)c1	-	-	28µM	-	?
Cc1c(C=C2C(=O)NC(=O)NC2=O)c(=O)n(-c2ccccc2)n1C	-	-	-	-	-
NC(N)=Nc1ccc2[nH]c3c(c2c1)C[C@]1(O)[C@@H]2Cc4ccc(O)c5c4[C@]1(CCN2CC1CC1)[C@@H]3O5	.	.	.	.	-
COP(=S)(OC)SCn1nnc2ccccc2c1=O	-	-	-	-	22µM
O=C(c1ccccc1)c1ccc2nc(N3CCN(c4ccc(F)cc4)CC3)c3nncn3c2c1	-	-	-	?	-
Cc1c(C(=O)c2cccc3ccccc23)c2cccc3c2n1[C@@H](CN1CCOCC1)CO3	.	.	.	.	-
Cc1ncc2n1-c1ccc(Cl)cc1C(c1ccccc1F)=NC2O (configuration not stated)	.	.	.	.	-
CC(C)N(C(=O)CCl)c1ccccc1	-	-	20µM	-	-
CCOc1ccc(N2C(=O)/C(=C/c3ccc(C)o3)C(=O)NC2=S)cc1	-	-	25.1µM	-	?
O=[As]O[As]=O (configuration not stated)	.	.	.	.	-
CCOC(=O)N(C)C(=O)CSP(=S)(OCC)OCC	.	.	.	.	50.1µM
Cc1ccc(/C=C2\C(=O)NC(=O)N(CCc3ccc(F)cc3)C2=O)o1	-	-	?	-	-
CCOC(=O)CCCc1cc[c]([Sb](=[O])([OH])[OH])cc1	-	-	1.1µM	.	?
CC1Oc2cc3c(-c4c(O)cc(O)c5c(O)c6c(cc45)OC(C)C(C)C6=O)c(O)cc(O)c3c(O)c2C(=O)C1C (configuration not stated)	?	-	-	-	79µM
Cc1ccc(/C=C2\C(=O)NC(=S)N(c3cccc(F)c3)C2=O)o1	-	-	7.94µM	-	-
CCC1C2CC3C4N(C)c5ccccc5[C@]45CC(C2C5O)N3C1O (some centres not stated)	.	.	.	.	-
CN1C(=O)C(=Cc2ccc(Sc3ccccc3)o2)C(=O)N(C)C1=O	-	-	?	-	?
COc1cccc(NC(=O)C2CCN(c3nnc(C)c4c(C)n(-c5ccccc5)nc34)CC2)c1	-	-	-	-	-
Cc1cc(/C=C2\C(=O)NC(=O)N(c3cccc(F)c3)C2=O)c(C)n1-c1ccc(C(=O)O)c(Cl)c1	-	-	-	-	-
O=C1NC(=O)C(=Cc2ccc(-c3ccc(Cl)cc3)o2)C(=O)N1	-	-	-	-	?
Cc1ccc(NC(=O)Cn2c(=O)oc3cc(S(=O)(=O)N4CCCCCC4)ccc32)cc1Cl	-	-	-	?	-
Cc1nn(CCC#N)c2c1P(=S)(N1CCCC1)OC(c1ccc(F)cc1)=N2 (configuration not stated)	-	-	-	-	25µM
SMILES	Vif-APOBEC3G blk	TrxR1 substrate	rTrxR1 inhibitor	Vif-A3F inh	VDR inh
CN(C)c1ccc(C=C2C(=O)NC(=S)NC2=O)cc1	-	-	4µM	-	?
CCOC(=O)c1ccccc1N	-	-	-	-	-
COC(=O)[C@]1(C)CC[C@@]2(C)CC[C@@]3(C)C4=CC=C5C(=CC(=O)C(O)=C5C)[C@@]4(C)CC[C@@]3(C)C2C1 (some centres not stated)	.	.	.	.	3.16µM
CCCCCCCCCC[Si](C)(C)CCC(=O)NC(Cc1ccc(C)cc1)c1ccccc1 (configuration not stated)	.	-	-	.	-
CC(C)C(=O)NC(Oc1ccccc1Cl)C(Cl)(Cl)Cl (configuration not stated)	-	-	8.9µM	-	-
O=C1NC(=O)C(=Cc2ccc(-c3ccc(F)cc3O)o2)C(=O)N1	?	-	?	-	28µM
CCOP(=O)(OCC)C(O)c1ccccc1 (configuration not stated)	-	-	-	-	-
ClCCN(CCCl)c1ccc(C=Nc2ccc(/C=C/c3ccncc3)cc2)cc1	-	-	-	.	.
C[C@H]1O[C@@H](O[C@H]2[C@@H](O)C[C@@H](O[C@H]3[C@@H](O)C[C@H](O[C@H]4CC[C@@]5(C)[C@H](CC[C@@H]6[C@@H]5CC[C@]5(C)[C@@H](C7=CC(=O)OC7)CC[C@]65O)C4)O[C@@H]3C)O[C@@H]2C)C[C@H](O)[C@@H]1O	-	.	.	.	.
Nc1c(C(=O)Nc2ccc(OC(F)(F)F)cc2)sc2nc3c(cc12)N1CCC3CC1	-	-	-	-	-
O=C1NC(=S)N(C2CC2)C(=O)/C1=C/c1ccc2c(c1)CCN2CCCCl	-	-	7.9µM	-	-
Cc1ccc(C(C#N)=Cc2ccc3c(c2)OCO3)cc1	?	.	.	-	.
CCC(C)/C=C(C)/C=C/C1=CC2=C(Cl)C(=O)C(C)(OC(C)=O)C(=O)C2=CO1 (configuration not stated)	-	-	-	-	-
O=C1NC(=O)C2(CCCc3ccc(N(CCCl)CCCl)cc32)N1 (configuration not stated)	-	-	20µM	-	-
NC1(C(=O)O)CCCc2ccc(N(CCCl)CCCl)cc21 (configuration not stated)	-	-	-	-	-
CCCC1COC(Cn2cncn2)(c2ccc(Cl)cc2Cl)O1 (configuration not stated)	-	-	-	-	50µM!
NC(CO)Cc1ccccc1 (configuration not stated)	.	.	.	.	-
O=C1NC(=S)N(c2ccc(F)cc2)C(=O)/C1=C\c1ccoc1	-	-	?	-	?
O=C1NC(=O)N(c2ccc3c(c2)OCO3)C(=O)/C1=C/c1ccsc1	-	-	35µM	-	?
Cc1ccc(N2C(=O)NC(=O)/C(=C/c3ccc(OC(=O)c4cccs4)cc3)C2=O)cc1	-	-	32µM	-	?
O=C1OC(c2ccc(O)c(S(=O)(=O)O)c2)(c2ccc(O)c(S(=O)(=O)O)c2)c2c(Br)c(Br)c(Br)c(Br)c21	.	.	.	.	35µM
Cc1ccc(C=C2C(Cl)=C(Cl)C(Cl)=C2Cl)cc1	-	-	3.16µM	-	?
O=C1NC(=O)C(=Cc2c(Cl)cccc2Cl)C(=O)N1	-	-	12.6µM	?	?
O=P(O)(O)c1ccccc1OCCOCCOCCOCCOc1ccccc1P(=O)(O)O	-	-	?	-	-
O=C(Nc1ccc2nc(-c3cccs3)c(-c3cccs3)nc2c1)N1CCCCC1	-	-	-	.	-
